Experimental data from PubChem BioAssay (NCATS).
Inconclusive results are not listed. The source made the active and inactive calls. Unless noted, calls come from the whole dose curve; as a rule, active = well fitted curve in the direction sought with a large enough effect; inconclusive = small, poorly fitted or top-dose-only effect, or another doubt; inactive = no such curve, though single readings can be large; an effect the other way counts as inactive or inconclusive.

Tests used:
[1] = molecular target: Thioredoxin reductase 1, cytoplasmic (Rattus norvegicus) (UniProt O89049); experiment: qHTS Assay for Inhibitors of Mammalian Selenoprotein Thioredoxin Reductase 1 (TrxR1) (AID 488773); conditions: Potency: inhibition;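 note: drop in NADPH fluorescence over an 8 min run after selenite addition; series mostly up to about 57 µM; % is set by controls: 0 for no effect and ±100 for the full control effect; nearly all actives have a fitted effect of over 40% in size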
Outline: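 Inhibition is scored from the loss of NADPH fluorescence between first and last reads of an 8-min kinetic run. Selenite (400 uM) was the substrate, added after 15 min compound preincubation at room temperature.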

[2] = molecular target: Flap endonuclease 1 (Homo sapiens) (UniProt P39748); experiment: qHTS Validation Assay for the Inhibitors of Human Flap endonuclease 1 (FEN1) (AID 488816); note: potency is the fitted concentration of half-maximal effect
Outline: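 Steps: add FEN1 (10 nM reagent) or buffer only; pin compounds; hold 15 min at room temperature; start with substrate, 50 nM final; read at 0 and 15 min; correct, normalize and fit a four-parameter Hill curve.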

[3] = molecular target: M-phase phosphoprotein 8 (Homo sapiens) (UniProt Q99549); experiment: qHTS Validation Assay for Inhibitors for MPP8 Chromodomain Interactions with Methylated Histone Tails (AID 488949); note: nearly all actives have a fitted effect of over 55% in size; note: potency is the fitted concentration of half-maximal effect
Outline: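 50 nM MPP8 + 50 nM b-H3K9me3 peptide, PBS pH 7.4/0.01% Tween-20, 30 min RT; + cpd 30 min RT; + AlphaScreen donor/Ni-chelate acceptor beads 10 ug/mL final, 30 min dark; luminescence read.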

[4] = molecular target: Transient receptor potential cation channel subfamily V member 1 (Homo sapiens) (UniProt Q8NER1); experiment: HTS Assay for Compounds that Act as Enhancers of the Vanilloid Receptor 1 (AID 488979); note: 0% is about no effect
Outline: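 TRPV1-expressing cells loaded with Fluo-8 calcium dye; compounds added and calcium influx read kinetically for 3 min (agonist phase), then capsaicin at EC20 added and read 2 min more for enhancement. Fluorescence ex 480/em 520 nm.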

[5] = molecular target: D(1A) dopamine receptor (Homo sapiens) (UniProt P21728); experiment: HTS Assay for Allosteric Agonists of the Human D1 Dopamine Receptor: Primary Screen for Agonists (AID 488981); note: potency is the fitted concentration of half-maximal effect; for activation: 0% is about no effect
Outline: (§1)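 Tetracycline-induced HEK293 T-REx cells force-coupled to calcium signalling were incubated overnight at 30 C and dye-loaded at room temperature. Calcium flux over 180 s after compound addition flagged agonists; a further 180 s read after EC20 dopamine flagged potentiators.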

[6] = molecular target: D(1A) dopamine receptor (Homo sapiens) (UniProt P21728); experiment: HTS Assay for Allosteric Agonists of the Human D1 Dopamine Receptor: Primary Screen for Potentiators (AID 488982); note: 0% is about no effect
Outline: as §1

[7] = molecular target: D(1A) dopamine receptor (Homo sapiens) (UniProt P21728); experiment: HTS Assay for Allosteric Agonists of the Human D1 Dopamine Receptor: Primary Screen for Antagonists (AID 488983);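 note: calcium flux response to an EC80 dopamine challenge measured with no-wash dye; % is set by controls: 0 for no effect and ±100 for the full control effect; nearly all actives have a fitted effect of over 65% in size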
Outline: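 Calcium-flux read-out in inducible HEK293 T-REx cells expressing D1, dye-loaded 30–90 min at room temperature. Kinetic reads: 180 s after compound (agonist phase), then 180 s after an EC80 dopamine challenge.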

[8] = molecular target: ATP-dependent 6-phosphofructokinase (Trypanosoma brucei brucei) (UniProt O15648); experiment: qHTS Assay to Find Inhibitors of T. brucei phosphofructokinase: hit validation (AID 492961);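 note: luminescence reports ADP formed as PFK phosphorylates fructose-6-phosphate with ATP; series mostly up to about 51 µM; % is set by controls: 0 for no effect and ±100 for the full control effect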
Outline: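 PFK 1.25 nM, F6P 0.5 mM, ATP 0.1 mM, MgCl2 5 mM, 0.1 M TEA pH 8.0, Tween20 0.01%, BSA 0.1%; 45 min RT. ADP-Glo two-step detection, luminescence. qHTS titration; curve fitting with curve-class categorization.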

[9] = Validation screen for small molecules that induce genotoxicity in human embryonic kidney (HEK293T) cells expressing luciferase-tagged ELG1 (AID 493106); note: potency is the fitted concentration of half-maximal effect
Outline: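 ELG1-luciferase reporter readout (ONE-Glo, 30 min, room temperature) after 16 hr compound treatment at 37 °C of HEK293T cells at 2,000 per well. Rising luminescence flags genotoxic stress.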

[10] = molecular target: ATPase family AAA domain-containing protein 5 (Homo sapiens) (UniProt Q96QE3); experiment: Validation screen for small molecules that inhibit ELG1-dependent DNA repair in human embryonic kidney (HEK293T) cells expressing luciferase-tagged ELG1 (AID 493107); note: nearly all actives have a fitted effect of over 70% in size; note: potency is the fitted concentration of half-maximal effect
Outline: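 Luciferase read-out, ONE-Glo, 30 min at room temperature, follows 16 h co-exposure at 37 C of compound and the DNA-damaging agent 5-fluorouridine. Cells: HEK293T with ELG1-luciferase fusion, 2,000 per well, DMSO as vehicle.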

[11] = molecular target: Thyrotropin-releasing hormone receptor (Homo sapiens) (UniProt P34981); experiment: qHTS for Small Molecule Agonists and Allosteric Enhancers of Human TRH Receptor: Validation Screen for Agonists (AID 493127;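 active = calcium activation more than 3 SD above the typical response in the agonist read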;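 note: intracellular calcium rise by fluo-8 fluorescence before TRH EC20 addition; 0% is about no effect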); conditions: TRH receptor agonist cell assay; at 2 µM; stronger effect = higher value
Outline: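 Compound-evoked intracellular calcium release in fluo-8-loaded TRHR cells, read kinetically on FDSS (Ex 480/Em 530, 1 s/cycle) after 23 nL pintool transfer. Agonist phase preceded 10 nM TRH EC20 addition.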

[12] = Nrf2 qHTS screen for inhibitors: Validation (AID 493153; active = well fitted inhibition curve with a large enough effect in the main read-out, with a control signal flat, not every such curve was filed as active); conditions: Potency: luciferase luminescence; viability change: measured here: cytotoxicity max response
Outline: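 Concentration-response on A549 ARE_Fluc reporter cells exposed 18-24 h at 37 C, 5% CO2. Cytotoxicity read first by CellTiter-Fluor fluorescence (Ex 405/Em 525), then Nrf2 inhibition by BugLite luminescence after 15 min.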

[13] = qHTS for Inhibitors of Cell Surface uPA Generation: Validation Assay (AID 493164);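 note: RAW 264.7 macrophage cells exposed to compound for 18 h; 0% is about no effect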
Outline: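 ATP-Lite luminescence read-out: ATP remains high when uPA activity-dependent LF translocation into the cytoplasm is blocked. RAW 264.7 cells, 18 h compound exposure at 37 C; 7-point titration, 2.45 nM to 38.3 uM final.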

[14] = molecular target: Galactokinase (Homo sapiens) (UniProt P51570); experiment: qHTS Validation Assay for Inhibitors of Human Galactokinase (GALK) (AID 493189); note: 0% is about no effect
Outline: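 5 nM GALK / 100 uM galactose / 35 uM ATP, 20 mM HEPES pH8.0, 5 mM MgCl2, 60 mM NaCl, 1 mM DTT, 0.01% BSA (final). RT 1 h; Kinase-Glo Plus luminescence.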

[15] = Validation screen for small molecules that induce DNA re-replication in SW480 colon adenocarcinoma cells (AID 504364); note: 0% is about no effect
Outline: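 Image-based DNA content read-out: Hoechst stain 40 min, total nuclear fluorescence intensity (ex 405 nm, em 500-530 nm) after 48 h compound exposure of 250 SW480 cells/well at 37 C, 5% CO2, versus DMSO vehicle.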

[16] = molecular target: Peptidyl-prolyl cis-trans isomerase NIMA-interacting 1 (Homo sapiens) (UniProt Q13526); experiment: qHTS Validation Assay to Find Inhibitors of Pin1 (AID 504536; active = well fitted inhibition curve with a large enough effect in the polarisation, with a control signal flat, not every such curve was filed as active; the % refers to the polarisation;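 note: 0% = full Pin1 enzyme wells and -100% = no-enzyme wells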)
Outline: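 Fluorescence polarization competition: compounds (titration) displace HiFluor-488-labeled Pin1-1b peptide from Pin1 (0.3 uM final) in pH 7.5 HEPES buffer with DTT, 10 min at room temperature; %Activity normalized to no-enzyme wells, curves fitted.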

[17] = molecular target: Phosphoglycerate kinase, glycosomal (Trypanosoma brucei brucei) (UniProt P07378); experiment: qHTS Validation Assay to Find Inhibitors of Phosphoglycerate Kinase (AID 504547);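 note: control wells lack PGK and mark full inhibition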
Outline: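 In TEA buffer (100mM, pH 7.6) containing 5mM MgCl2 and 0.01% Tween-20, the GAPDH-coupled PGK reaction proceeded for 60 minutes at room temperature before a single luminescence reading using Kinase-Glo Plus.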

[18] = molecular target: Methanococcus maripaludis chaperonin (MmCpn) (UniProt Q6LX38); experiment: High-Throughput Screening for Modulators of Cytosolic Chaperonin Activity: MmCpn Primary Screen (AID 488978);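 note: 50 nM MmCpn enzyme hydrolysing 30 µM ATP at 37 °C; 0% is about no effect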
Outline: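 Steps: chaperonin 50 nM final; add compound, 5 min RT; start with ATP, 30 uM final; hold 10 min at 37C; add ADP Transcreener HTRF reagent, 5 min; read ex 320, em 590 and 665 nm.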

[19] = molecular target: Thyrotropin receptor (Homo sapiens) (UniProt P16473); experiment: qHTS Assay for Antagonists of the Thyroid Stimulating Hormone Receptor (AID 488980); note: series mostly up to about 58 µM; 0% is about no effect
Outline: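 Readout is cAMP by HTRF competition between cellular cAMP and cAMP-d2 for a cryptate-labelled antibody. Antagonism was assessed in TSHR-transfected HEK293 cells stimulated with 4 nM TSH (EC80, final) in the presence of RO 20-1724.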

[20] = molecular target: Chromobox protein homolog 1 (Homo sapiens) (UniProt P83916); experiment: qHTS Validation Assay for Inhibitors of HP1-beta Chromodomain Interactions with Methylated Histone Tails (AID 488953); note: nearly all actives have a fitted effect of over 50% in size; note: potency is the fitted concentration of half-maximal effect
Outline: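 AlphaScreen proximity signal from streptavidin donor and nickel chelate acceptor beads (final 10 ug/mL) after 30 min dark incubation. Compounds had 30 min at room temperature with preformed complex of 50 nM HP1-beta and 50 nM b-H3(1-18)K9me3 in PBS pH 7.4 with 0.01% Tween-20.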

Chain of Phosphoglycerate kinase, glycosomal (Trypanosoma brucei brucei) (P07378 whole entry, looked up): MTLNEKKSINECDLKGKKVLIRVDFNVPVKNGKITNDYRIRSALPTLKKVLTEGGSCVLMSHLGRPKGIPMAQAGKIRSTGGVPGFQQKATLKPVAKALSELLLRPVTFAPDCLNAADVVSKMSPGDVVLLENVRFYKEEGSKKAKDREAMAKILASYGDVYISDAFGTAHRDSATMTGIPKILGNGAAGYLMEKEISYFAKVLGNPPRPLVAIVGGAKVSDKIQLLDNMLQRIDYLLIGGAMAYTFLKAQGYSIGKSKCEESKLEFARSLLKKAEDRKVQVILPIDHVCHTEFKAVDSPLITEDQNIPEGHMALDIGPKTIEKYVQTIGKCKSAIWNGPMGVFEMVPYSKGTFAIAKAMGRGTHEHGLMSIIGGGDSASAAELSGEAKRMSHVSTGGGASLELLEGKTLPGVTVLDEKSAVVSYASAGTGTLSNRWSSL
Chain of Peptidyl-prolyl cis-trans isomerase NIMA-interacting 1 (Homo sapiens) (Q13526 whole entry, looked up): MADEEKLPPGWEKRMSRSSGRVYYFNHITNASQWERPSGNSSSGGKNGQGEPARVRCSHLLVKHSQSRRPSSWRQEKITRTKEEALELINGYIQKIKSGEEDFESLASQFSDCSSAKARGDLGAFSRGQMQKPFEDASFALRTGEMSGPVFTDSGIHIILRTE
Chain of Transient receptor potential cation channel subfamily V member 1 (Homo sapiens) (Q8NER1 whole entry, looked up): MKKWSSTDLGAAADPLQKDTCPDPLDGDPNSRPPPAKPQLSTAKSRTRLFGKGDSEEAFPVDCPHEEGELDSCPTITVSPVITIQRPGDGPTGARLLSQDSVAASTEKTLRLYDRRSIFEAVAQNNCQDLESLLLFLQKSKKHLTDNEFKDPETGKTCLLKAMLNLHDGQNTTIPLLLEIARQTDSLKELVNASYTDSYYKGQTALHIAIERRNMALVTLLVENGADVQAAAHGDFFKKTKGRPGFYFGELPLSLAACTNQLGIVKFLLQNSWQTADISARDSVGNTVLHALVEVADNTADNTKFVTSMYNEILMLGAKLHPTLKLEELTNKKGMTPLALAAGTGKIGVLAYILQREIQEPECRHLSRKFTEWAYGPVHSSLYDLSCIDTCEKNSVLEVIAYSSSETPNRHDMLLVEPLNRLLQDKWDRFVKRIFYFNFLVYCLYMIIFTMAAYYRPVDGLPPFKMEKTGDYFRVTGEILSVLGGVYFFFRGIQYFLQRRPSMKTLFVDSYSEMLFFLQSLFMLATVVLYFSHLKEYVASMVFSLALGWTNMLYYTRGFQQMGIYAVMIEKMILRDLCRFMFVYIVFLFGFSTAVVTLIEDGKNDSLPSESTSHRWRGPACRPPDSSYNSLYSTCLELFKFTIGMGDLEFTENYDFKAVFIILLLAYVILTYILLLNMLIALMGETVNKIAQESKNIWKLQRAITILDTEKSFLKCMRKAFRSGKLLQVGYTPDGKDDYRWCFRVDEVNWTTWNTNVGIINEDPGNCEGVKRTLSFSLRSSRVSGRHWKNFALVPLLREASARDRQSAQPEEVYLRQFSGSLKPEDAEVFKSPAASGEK
Chain of ATP-dependent 6-phosphofructokinase (Trypanosoma brucei brucei) (O15648 whole entry, looked up): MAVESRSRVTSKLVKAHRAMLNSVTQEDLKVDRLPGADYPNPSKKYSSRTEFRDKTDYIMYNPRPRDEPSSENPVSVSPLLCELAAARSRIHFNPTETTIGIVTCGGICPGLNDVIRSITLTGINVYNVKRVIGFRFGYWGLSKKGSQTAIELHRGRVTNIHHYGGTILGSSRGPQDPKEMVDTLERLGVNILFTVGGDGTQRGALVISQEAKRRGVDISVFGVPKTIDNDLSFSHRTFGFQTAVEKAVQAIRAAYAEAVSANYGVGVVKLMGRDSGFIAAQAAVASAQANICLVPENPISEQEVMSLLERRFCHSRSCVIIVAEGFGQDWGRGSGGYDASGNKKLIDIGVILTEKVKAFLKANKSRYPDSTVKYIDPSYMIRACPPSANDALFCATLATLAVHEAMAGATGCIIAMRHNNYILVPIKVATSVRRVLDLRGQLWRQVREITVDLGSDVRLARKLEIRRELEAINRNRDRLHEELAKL
Chain of Methanococcus maripaludis chaperonin (MmCpn) (Q6LX38 1-543): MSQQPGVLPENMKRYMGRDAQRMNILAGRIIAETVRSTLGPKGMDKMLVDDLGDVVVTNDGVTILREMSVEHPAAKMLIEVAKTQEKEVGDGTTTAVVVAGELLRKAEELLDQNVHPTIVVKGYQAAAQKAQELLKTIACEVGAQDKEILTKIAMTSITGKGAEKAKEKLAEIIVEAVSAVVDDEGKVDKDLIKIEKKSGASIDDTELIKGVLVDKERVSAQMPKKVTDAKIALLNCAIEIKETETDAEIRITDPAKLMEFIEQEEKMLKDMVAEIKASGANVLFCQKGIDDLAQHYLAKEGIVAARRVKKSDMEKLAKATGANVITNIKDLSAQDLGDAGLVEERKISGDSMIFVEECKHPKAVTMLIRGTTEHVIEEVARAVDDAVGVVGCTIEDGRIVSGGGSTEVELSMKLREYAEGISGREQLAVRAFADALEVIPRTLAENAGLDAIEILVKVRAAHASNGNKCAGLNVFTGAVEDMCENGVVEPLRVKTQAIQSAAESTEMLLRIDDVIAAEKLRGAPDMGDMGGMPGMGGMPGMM
Chain of Thioredoxin reductase 1, cytoplasmic (Rattus norvegicus) (O89049 whole entry, looked up): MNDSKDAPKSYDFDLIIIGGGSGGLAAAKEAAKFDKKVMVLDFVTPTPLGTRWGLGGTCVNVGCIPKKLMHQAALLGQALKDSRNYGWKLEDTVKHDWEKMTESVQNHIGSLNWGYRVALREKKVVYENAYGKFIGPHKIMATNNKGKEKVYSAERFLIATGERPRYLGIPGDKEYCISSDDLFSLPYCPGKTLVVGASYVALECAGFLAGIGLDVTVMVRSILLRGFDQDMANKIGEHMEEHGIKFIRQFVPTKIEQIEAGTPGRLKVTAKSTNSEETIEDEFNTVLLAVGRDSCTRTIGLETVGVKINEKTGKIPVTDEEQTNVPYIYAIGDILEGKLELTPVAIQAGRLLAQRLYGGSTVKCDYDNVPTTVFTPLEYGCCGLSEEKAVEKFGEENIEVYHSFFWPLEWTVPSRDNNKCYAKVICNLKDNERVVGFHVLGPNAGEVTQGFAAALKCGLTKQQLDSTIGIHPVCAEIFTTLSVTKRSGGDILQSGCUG
Chain of D(1A) dopamine receptor (Homo sapiens) (P21728 whole entry, looked up): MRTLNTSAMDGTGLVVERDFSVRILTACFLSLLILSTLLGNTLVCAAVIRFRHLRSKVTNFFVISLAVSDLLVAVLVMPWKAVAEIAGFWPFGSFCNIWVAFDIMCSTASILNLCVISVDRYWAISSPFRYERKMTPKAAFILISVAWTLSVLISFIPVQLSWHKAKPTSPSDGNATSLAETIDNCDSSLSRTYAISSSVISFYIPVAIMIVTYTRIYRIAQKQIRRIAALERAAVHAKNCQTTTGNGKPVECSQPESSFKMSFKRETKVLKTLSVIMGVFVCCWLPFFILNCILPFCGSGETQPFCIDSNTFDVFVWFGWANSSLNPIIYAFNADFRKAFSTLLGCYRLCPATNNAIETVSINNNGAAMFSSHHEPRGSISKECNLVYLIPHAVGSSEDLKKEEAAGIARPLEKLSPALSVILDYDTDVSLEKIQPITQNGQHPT
Chain of Thyrotropin receptor (Homo sapiens) (P16473 whole entry, looked up): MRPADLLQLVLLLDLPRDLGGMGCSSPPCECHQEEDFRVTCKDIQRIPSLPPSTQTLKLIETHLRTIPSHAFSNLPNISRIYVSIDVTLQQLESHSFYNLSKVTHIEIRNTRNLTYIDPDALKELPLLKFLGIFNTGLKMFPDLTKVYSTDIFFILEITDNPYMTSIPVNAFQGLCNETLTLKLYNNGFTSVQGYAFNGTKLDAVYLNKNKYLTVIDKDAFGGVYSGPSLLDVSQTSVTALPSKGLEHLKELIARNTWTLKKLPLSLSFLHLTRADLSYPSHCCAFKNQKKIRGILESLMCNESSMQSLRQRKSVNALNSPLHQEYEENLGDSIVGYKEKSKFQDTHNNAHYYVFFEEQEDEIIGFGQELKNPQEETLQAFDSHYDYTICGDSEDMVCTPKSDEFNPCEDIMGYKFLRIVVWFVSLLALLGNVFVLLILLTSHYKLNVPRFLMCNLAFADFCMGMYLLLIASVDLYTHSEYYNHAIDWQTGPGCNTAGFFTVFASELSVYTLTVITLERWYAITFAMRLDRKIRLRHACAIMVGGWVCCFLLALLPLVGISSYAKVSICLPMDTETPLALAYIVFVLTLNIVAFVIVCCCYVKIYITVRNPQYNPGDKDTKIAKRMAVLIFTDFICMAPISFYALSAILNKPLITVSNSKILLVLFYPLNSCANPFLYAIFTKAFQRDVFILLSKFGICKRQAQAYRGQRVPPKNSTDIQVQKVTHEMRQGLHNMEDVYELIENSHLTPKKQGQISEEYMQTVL
Chain of Chromobox protein homolog 1 (Homo sapiens) (P83916 whole entry, looked up): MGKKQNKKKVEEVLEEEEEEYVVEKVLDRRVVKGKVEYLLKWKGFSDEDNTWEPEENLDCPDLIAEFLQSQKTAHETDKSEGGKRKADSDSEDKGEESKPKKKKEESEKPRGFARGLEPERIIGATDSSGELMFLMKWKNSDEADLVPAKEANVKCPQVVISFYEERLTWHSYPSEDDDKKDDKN
Chain of Flap endonuclease 1 (Homo sapiens) (P39748 whole entry, looked up): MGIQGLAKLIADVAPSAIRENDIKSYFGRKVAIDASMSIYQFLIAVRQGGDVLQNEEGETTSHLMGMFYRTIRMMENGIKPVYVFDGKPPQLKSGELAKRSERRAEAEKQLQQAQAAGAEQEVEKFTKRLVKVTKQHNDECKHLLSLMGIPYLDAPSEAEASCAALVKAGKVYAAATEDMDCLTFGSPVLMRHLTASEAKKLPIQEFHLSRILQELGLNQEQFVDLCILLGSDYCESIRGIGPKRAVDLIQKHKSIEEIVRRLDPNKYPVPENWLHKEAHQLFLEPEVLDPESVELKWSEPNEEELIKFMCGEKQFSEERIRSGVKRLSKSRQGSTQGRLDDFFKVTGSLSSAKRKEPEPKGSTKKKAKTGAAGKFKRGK

FC(F)(F)c1ccccc1-n1ccnc1
inactive: Potency [1] | Potency [2] | Potency [3] | outcome [4] | Potency [5] | Potency [6] | Potency [7] | outcome [8] | Potency [9] | Potency [10] | activation [11] -2.62% | Potency [12] | outcome [13] | outcome [14] | outcome [15] | outcome [16] | outcome [17]
12.3%: viability change [12]

CCOC(=O)C1=C(C)NC(C)=C(C(=O)OC)C1c1cccc([N+](=O)[O-])c1 (stereo not drawn)
inactive: Potency [1] | Potency [2] | Potency [3] | outcome [18] | outcome [4] | outcome [19] | Potency [5] | Potency [9] | activation [11] -4.62% | Potency [12] | outcome [13] | outcome [16] | outcome [17]
9.17%: viability change [12]

OCCN1CCN(CC/C=C2/c3ccccc3Sc3ccc(C(F)(F)F)cc32)CC1
active: Potency [3] 25.1 µM | Potency [20] 35.5 µM
-4.74%: viability change [12]
inactive: Potency [1] | Potency [2] | outcome [19] | Potency [5] | Potency [6] | outcome [8] | Potency [9] | activation [11] 1.19% | Potency [12] | outcome [13] | outcome [14] | outcome [15] | outcome [16] | outcome [17]

C[N+](C)(C)CCOC(N)=O
14%: viability change [12]
active: activation [11] 30.9%
inactive: Potency [1] | Potency [2] | Potency [3] | Potency [20] | outcome [19] | Potency [5] | Potency [7] | Potency [10] | Potency [12] | outcome [13] | outcome [15] | outcome [16] | outcome [17]

CCn1cc(C(=O)O)c(=O)c2cc3c(cc21)OCO3
inactive: Potency [1] | Potency [2] | Potency [3] | outcome [18] | outcome [19] | Potency [5] | Potency [6] | Potency [7] | Potency [9] | Potency [10] | activation [11] -0.375% | Potency [12] | outcome [13] | outcome [15] | outcome [16] | outcome [17]
-3.79%: viability change [12]

CN1CCN(CC(=O)N2c3ccccc3C(=O)Nc3cccnc32)CC1
11.6%: viability change [12]
inactive: Potency [1] | Potency [2] | Potency [3] | outcome [4] | outcome [19] | Potency [5] | Potency [7] | Potency [9] | Potency [12] | outcome [13] | outcome [14] | outcome [16] | outcome [17]

CC(C)(C)c1ccc(C(=O)CCCN2CCC(OC(c3ccccc3)c3ccccc3)CC2)cc1
-5.59%: viability change [12]
inactive: Potency [1] | Potency [2] | Potency [3] | outcome [18] | Potency [5] | outcome [8] | Potency [9] | Potency [12] | outcome [13] | outcome [16] | outcome [17]

C[C@]12CCC(=O)C=C1CC[C@@H]1[C@@H]2CC[C@@]2(C)[C@H]1CC[C@]2(O)C(=O)CO
inactive: Potency [1] | Potency [3] | Potency [20] | outcome [18] | outcome [4] | outcome [19] | Potency [5] | Potency [6] | Potency [7] | outcome [8] | Potency [9] | activation [11] 0.188% | outcome [13] | outcome [15] | outcome [16] | outcome [17]

COCCCC/C(=N\OCCN)c1ccc(C(F)(F)F)cc1
inactive: Potency [1] | Potency [3] | Potency [20] | outcome [18] | outcome [19] | Potency [7] | Potency [9] | Potency [10] | Potency [12] | outcome [13] | outcome [16] | outcome [17]
9.56%: viability change [12]

CC(=O)[C@]1(O)Cc2c(O)c3c(c(O)c2[C@@H](O[C@H]2C[C@H](N)[C@H](O)[C@H](C)O2)C1)C(=O)c1ccccc1C3=O
inactive: outcome [19] | Potency [12] | outcome [13] | outcome [14] | outcome [17]
-47.3%: viability change [12]
active: Potency [2] 26.7 µM | Potency [3] 28.2 µM | Potency [20] 39.8 µM | Potency [5] 11.2 µM | Potency [9] 0.58 µM | Potency [10] 5.8 µM
